High-throughput results from PubChem.
Proteasome disasm – inhibitors of ATP-driven 26S proteasome dissociation, primary screen, biochemical, bead-based flow cytometry, GFP-tagged proteasome | inhibition of disassembly, % (concentration not given with the values) | anti-FLAG beads, GFP-proteasome disassembly | 0.2% of 24,000 active;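 active means inhibition of disassembly above about 33%, limit read from the data; inconclusive means likely self-fluorescent, control bead median signal at least 40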;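 further: plate controls were ATP control with full disassembly for no effect and ATP-gamma-S intact proteasomes for full effect; higher percent means more bead fluorescence retained so stronger block of disassembly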
VLA-4 antagonist – inhibitors of LDV-FITC binding to Mn2+-activated VLA-4, primary screen, Jurkat cells; Integrin alpha-4 (Homo sapiens), P13612; LDV-FITC binding with Mn2+, flow cytometry; 100% = Mn2+-driven binding gain fully reversed; inhibition, % at 10 µM (by protocol); 0.2% of 24,000 active;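 active means inhibition above 50%; inconclusive means compound itself fluorescent, judged against control cell fluorescence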;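 further: 0% = Mn2+ stimulated cells lacking compound and 100% = ligand binding without Mn2+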
Target sequence (P13612 whole entry, looked up): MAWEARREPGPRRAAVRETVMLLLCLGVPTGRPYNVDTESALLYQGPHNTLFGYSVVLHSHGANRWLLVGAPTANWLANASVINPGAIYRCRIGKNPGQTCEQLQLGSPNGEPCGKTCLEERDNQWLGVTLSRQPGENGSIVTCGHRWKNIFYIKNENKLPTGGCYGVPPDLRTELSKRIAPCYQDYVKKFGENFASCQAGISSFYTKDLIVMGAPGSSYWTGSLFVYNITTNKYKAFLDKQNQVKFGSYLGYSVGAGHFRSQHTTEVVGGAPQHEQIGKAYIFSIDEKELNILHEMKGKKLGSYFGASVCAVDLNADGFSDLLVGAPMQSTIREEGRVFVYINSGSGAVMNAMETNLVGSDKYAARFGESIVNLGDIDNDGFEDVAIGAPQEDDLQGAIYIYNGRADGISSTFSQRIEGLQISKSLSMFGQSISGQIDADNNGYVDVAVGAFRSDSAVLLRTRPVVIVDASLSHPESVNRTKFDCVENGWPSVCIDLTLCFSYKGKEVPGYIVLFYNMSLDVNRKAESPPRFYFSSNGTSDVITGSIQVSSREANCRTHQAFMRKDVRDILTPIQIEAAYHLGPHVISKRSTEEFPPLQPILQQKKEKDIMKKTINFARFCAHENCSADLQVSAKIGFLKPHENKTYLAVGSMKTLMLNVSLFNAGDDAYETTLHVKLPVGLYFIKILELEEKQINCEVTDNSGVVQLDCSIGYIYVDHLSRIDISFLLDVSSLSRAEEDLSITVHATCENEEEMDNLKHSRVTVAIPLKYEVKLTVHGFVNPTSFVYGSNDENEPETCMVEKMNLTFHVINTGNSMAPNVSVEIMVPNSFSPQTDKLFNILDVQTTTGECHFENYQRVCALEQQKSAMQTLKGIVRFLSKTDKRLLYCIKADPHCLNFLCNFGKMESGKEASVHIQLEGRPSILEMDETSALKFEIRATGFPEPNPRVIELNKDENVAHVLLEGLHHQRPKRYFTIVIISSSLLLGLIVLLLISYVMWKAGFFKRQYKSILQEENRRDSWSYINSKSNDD
Autofluor Jurkat – compound autofluorescence on Jurkat cells, primary screen, artefact control for VLA-4 allosteric ligand project, cell-based, flow cytometry | fluorescence ratio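 (tested at 10 µM compound in the well)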 | AID 576, 2007 | stronger effect = higher value; 1 = vehicle-only cell background | 0.61% of 24,000 active;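 active means fluorescence ratio above 2.44, which is 1 plus 3 SD of all ratios; inconclusive means signal too bright to measure linearly, ratio around 10 or more; inactive means fluorescence ratio below 2.44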;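 further: green fluorescence of cells measured with 488 nm excitation and 530 nm emission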
LNCaP diff act – activators of LNCaP prostate cell differentiation, primary screen, flow cytometry side scatter. 4 d. side scatter shift, % at 10 µM. 0.56% of 24,000 active. AID 795, 2007;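 active means side scatter shift above 30%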;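 further: androgen-responsive LNCaP prostate cancer cells in charcoal-stripped serum medium; percent of cells past a gate set so DMSO wells show 10% shift; higher shift means more granular cells and more differentiation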
VLA-4 agonist – enhancers of LDV-FITC binding to VLA-4 integrin, primary screen, Jurkat cells, flow cytometry | AID 528, 2006 | Integrin alpha-4 (Homo sapiens), P13612 | activation, % at 10 µM (by protocol) | 24,000 tested, under 10 active;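 active means fluorescent ligand binding to cells raised by more than 40% of the manganese-induced maximum; inconclusive means compound's own fluorescence above 85% of the ligand control signal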;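 further: 0% = ligand binding without compound and 100% = manganese-stimulated maximal binding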
The depositor's hits bear a star; ? = inconclusive; · = no result given. Shown are actives, neighbours in structure and some others; about 1.6% of the full set was active somewhere.

SMILES | Proteasome disasm | VLA-4 antagonist | Autofluor Jurkat | LNCaP diff act | VLA-4 agonist
Cc1onc(-c2ccccc2)c1C(=O)NC(CC(=O)O)c1ccc(OC(C)C)cc1 (stereo not given) | 2.0 | 86.5* | 1.02 | 10.0 | -7.0
Cc1[nH]c(=O)[nH]c1C(=O)CCCCC(=O)OCC(=O)Nc1ccccn1 | -0.8 | 22.0 | 0.93 | 15.0 | -1.0
COc1ccc2nc(S(=O)Cc3ncc(C)c(OC)c3C)[nH]c2c1 (stereo not given) | 0.6 | -21.5 | 1.06 | 5.0 | -1.0
Cc1ccc(-n2nc(C(=O)NCc3ccco3)c3c4ccccc4n(C)c3c2=O)cc1 | -0.3 | 30.0 | 0.87 | 8.0 | -12.0
Cc1cccc(NC(=O)c2sc3nc(-c4ccccc4)cn3c2C)n1 | -0.1 | ? | 3.4* | 9.0 | ?
CCOC(=O)c1ccccc1NC(=O)Cn1c(-c2nonc2N)nc2ccccc21 | 6.8 | ? | 1.32 | 32.0* | ?
CCN1CCCC1CNC(=O)Cn1cnc2sc(C)c(S(=O)(=O)N3CCC(C)CC3)c2c1=O (stereo not given) | 1.6 | -4.0 | 0.96 | 7.0 | 5.0
CCN(CC)CCNC(=O)c1nn(-c2ccc(C)cc2)c(=O)c2c1c1ccccc1n2C | 30.1 | 11.0 | 1.15 | 36.0* | -12.0
CC(C)N=c1cc2n(-c3ccc(Cl)cc3)c3ccccc3nc-2cc1Nc1ccc(Cl)cc1 | -1.1 | ? | 3.9* | 1.0 | ?
CN(CC(O)COc1ccc(OCC(O)CN(C)C2CCCCC2)cc1)C1CCCCC1 (stereo not given) | -0.4 | -8.0 | 0.98 | 37.0* | 1.0
Cc1ccccc1-c1nc(CN2CCC(C(=O)NCCCN3CCCC3)CC2)c(C)o1 | 3.1 | 15.7 | 1.04 | 65.0* | 0.3
CCn1c(=O)cc(SCC(=O)NCCCN2CCN(c3ccccc3F)CC2)c2ccccc21 | -3.0 | 17.0 | 1.14 | 49.0* | -1.0
O=C(OCC#CCSc1nc2ccccc2s1)c1ccco1 | 0.1 | -28.5 | 1.01 | 2.0 | 6.0
COCc1nnc(NC(=O)c2ccc(S(=O)(=O)N3CCCCCC3)cc2)o1 | -4.1 | ? | 2.46* | 10.0 | ?
CCOC(=O)Cn1c(=O)oc2cc(S(=O)(=O)Nc3ccc(N(CC)CC)cc3C)ccc21 | 3.1 | ? | 4.1* | 12.0 | ?
CCCC(=O)Nc1ccc2oc(-c3cccnc3)nc2c1 | -2.1 | -10.0 | 0.95 | 5.0 | -1.5
Cc1ccccc1-c1nc(CN2CCC(C(=O)NCCCN3CC(C)CC(C)C3)CC2)c(C)o1 (stereo not given) | 2.6 | 1.0 | 1.03 | 75.0* | 3.0
Oc1cc(NCc2cccnc2)ccc1-c1nc2ccccc2o1 | -3.6 | ? | 2.97* | 4.0 | ?
Cc1cc(CN2CCN(CCC#N)CC2)c(O)c(C2(C)CCCCC2)c1 | -0.7 | -12.0 | 1.05 | 11.0 | 20.0
CCOc1cc2[nH]c(=O)n(CCCCCC(=O)NCc3ccco3)c(=O)c2cc1OCC | · | 52.0* | 1.02 | · | -13.0
Cc1ccc2nc(NC3=NCN(Cc4ccco4)CN3)nc(C)c2c1 | 3.7 | ? | 3.52* | 4.0 | ?
COC(=O)c1sc(N2C(=O)C(O)=C(C(=O)c3ccc(C)o3)C2c2ccc(F)cc2)nc1C (stereo not given) | 10.9 | ? | 3.77* | 15.0 | ?
COc1ccc(-c2cc(N)n(S(=O)(=O)c3c(F)c(F)c(F)c(F)c3F)n2)cc1OC | 0.9 | 6.0 | 1.01 | 2.0 | 4.0
Cn1nc(-c2ccc(Cl)cc2)c2cc(C(=O)NCCCN3CCOCC3)sc21 | -2.5 | 16.0 | 1.17 | 31.0* | -9.0
CN(C)c1ccc(CNn2cnnc2)cc1 | -0.2 | -9.0 | 0.96 | 4.0 | 0.5
SMILES | Proteasome disasm | VLA-4 antagonist | Autofluor Jurkat | LNCaP diff act | VLA-4 agonist
COc1ccc(-c2cn3c(C)c(C(=O)Nc4cccc(C)n4)sc3n2)cc1 | 10.4 | ? | 1.55 | 9.0 | ?
COc1ccc(C2C=C(c3ccc(Br)s3)Nc3ncnn32)cc1OC (stereo not given) | 3.6 | ? | 3.32* | 4.0 | ?
CC1Cc2ccccc2N1S(=O)(=O)c1cnc[nH]1 (stereo not given) | 3.5 | ? | 1.46 | 3.0 | ?
COc1ccc2cc3cc(C(=O)Nc4ccccc4N4CCN(C)CC4)oc3nc2c1 | -1.1 | ? | 1.14 | 62.0* | ?
CCOc1cc2[nH]c(=S)n(CCCCC(=O)NCc3ccco3)c(=O)c2cc1OCC | 0.8 | -4.0 | 1.04 | 6.0 | 5.0
CC1CCCN(C(=O)Cn2c(-c3nonc3N)nc3ccccc32)C1 (stereo not given) | -3.2 | ? | 3.04* | 12.0 | ?
C=CCOc1nc2c(c(=O)n(C)c(=O)n2C)n1Cc1c(Cl)cccc1Cl | -0.8 | 12.0 | 1.05 | 3.0 | -5.0
O=C(Cn1c(=O)oc2ccccc21)N1CCN(c2ccccc2)CC1 | 2.5 | ? | 2.53* | 11.0 | ?
COc1cc2c(cc1OC)C(c1cc(OC)c(OC)c(OC)c1)NCC2 (stereo not given) | -0.1 | -5.0 | 1.04 | 5.0 | 3.5
CCc1ccc2nc(NC3=NCN(CCOC)CN3)nc(C)c2c1 | 0.1 | ? | 1.6 | 5.0 | ?
COc1cc2c(cc1OC)CN(C(=O)CSc1nnc3scc(-c4ccccc4)n13)CC2 | -1.8 | -3.7 | 0.99 | 5.0 | 1.7
CC(=O)N1c2c(cc(Br)cc2S(=O)(=O)N2CCN(C(=O)c3ccco3)CC2)CC1C (stereo not given) | 1.2 | 1.0 | 1.05 | 1.0 | -5.0
Cc1ccc2nc3c(cc(C(=O)NCc4ccccc4)c(=N)n3CCCn3ccnc3)c(=O)n2c1 | 1.3 | 14.8 | 1.11 | 31.0* | -8.6
O=C(CN1CCCN(S(=O)(=O)c2ccc(Br)cc2)CC1)Nc1ccc2cn[nH]c2c1 | -0.7 | -18.7 | 1.11 | 7.0 | 0.3
CC1=C(C(=O)NCCN2CCN(C)CC2)C2(CCC(C)CC2)OC1=O (stereo not given) | -1.5 | 0.0 | 1.01 | 4.0 | 2.0
C=CCn1c(/N=C/c2ccc(N(C)C)cc2)nc2ccccc21 | -0.3 | ? | 4.76* | 2.0 | ?
O=C(Nc1ccc(F)cc1F)NC1CC(=O)N(Cc2ccccc2)C1 (stereo not given) | -0.3 | -16.5 | 0.97 | 14.0 | 2.8
Cc1ccc(S(=O)(=O)NC(C)C(c2cccs2)N2CCN(C)CC2)cc1 (stereo not given) | 1.1 | 17.0 | 0.97 | 17.0 | 3.0
CCOC(=O)CSc1nc2ccccc2n1C(=O)OCC | -48.3 | ? | 2.76* | 20.0 | ?
CCOCCCNC(=O)c1cc2c(-c3ccc(Cl)cc3)nn(C)c2s1 | -0.9 | -13.0 | 0.79 | 0.0 | 14.0
CC1(C)CC(=O)c2cc(OCC(=O)NCCCN3CCN(c4ccccc4F)CC3)ccc2O1 | 0.6 | 7.8 | 1.06 | 30.0* | -5.5
COc1ccc(-c2c(=O)n(OCc3ccccn3)c3ccccc3[n+]2[O-])cc1OC | 0.0 | ? | 2.5* | 11.0 | ?
O=c1[nH]c(Nc2ccccc2)cc2ccccc12 | 13.3 | ? | 2.86* | 7.0 | ?
CCCCCCOC(=O)C(C#N)c1nc2ccccc2nc1N1CCCCC1 (stereo not given) | -0.4 | -7.5 | 1.12 | 25.0 | -4.5
CN(C)c1ccc(CNC2CC(C)(C)NC(C)(C)C2)cc1 | 0.3 | -18.5 | 1.05 | 36.0* | 3.0
CSc1ccccc1NS(=O)(=O)c1ccccc1 | -0.6 | -21.5 | 1.02 | 7.0 | 1.5
